# According to PubChem BioAssay AID463173 (ICCB-Longwood Screening Facility, Harvard Medical School, 2010):
# Among all 52,000 compounds or so, about 4,300 (8.3%) were called active. The sample holds actives, similar compounds and a random draw of the others, so the mix is not that of the screen. A number with no mark means an inactive call. Rule as the data show it: active = survival mostly below about 52% (no sharp cut-off); inactive = mostly above about 56%.
# System: DeltatarO mutant
# Assay: S. aureus survival, RN4220 and DeltatarO strains – OD600, teichoic acid synthesis inhibitors, primary screen (AID 463173)
# Details: S. aureus RN4220 wild type/DeltatarO growth, OD600, 18 h, hits give low values, screened at 18.75 µg/mL (by protocol)
row,SMILES,survival
1,CC(=O)c1ccc(NC(=O)CCc2c(C)nc3cc(-c4ccc(Cl)cc4)nn3c2C)cc1,47%
2,COc1ccccc1NC(=O)C1=C(C)Nc2c(C(=O)Nc3cccc(C)c3)cnn2C1c1ccccc1C (stereo not drawn),89%
3,Cc1ccc(NC(=O)Cn2c(=O)n(Cc3ccc(F)cc3)c(=O)c3cccnc32)cc1C,91%
4,CC(C)(C)OC(=O)N1CCC(c2c(C(=O)NCc3ccco3)cnn2-c2ccccc2Cl)CC1,76%
5,CCOC(=O)c1cc(S(=O)(=O)N2CCN(c3cccc(OC)c3)CC2)[nH]n1,108%
6,CCn1c(=O)cc(OCC(=O)N(C)c2cc(Cl)ccc2C)c2ccccc21,55% (active)
7,CSc1nc2sc3c(c2c(=O)n1-c1ccccc1)CCC(C(C)(C)C)C3 (stereo not drawn),18% (active)
8,Cc1ccc2nc(/C(C#N)=C/c3ccccc3F)[nH]c2c1,31% (active)
9,CCOc1ccc(OCC)c(NC(=O)C2CCCN(S(=O)(=O)c3cc(Br)cc4c3N(C(=O)CC)CC4)C2)c1 (stereo not drawn),100%
10,CCOc1ccc(NC(=O)CCS(=O)(=O)c2cc3c4c(c2)CCN4C(=O)CC3)cc1,74%
11,COc1cccc(C(=O)Nc2nc(-c3nnn(-c4cc(C)ccc4C)c3C)ns2)c1,88%
12,Cn1nc(C(=O)N2CCN(c3ccccc3F)CC2)c2c1-c1ccccc1S(=O)(=O)C2,60%
13,CCOc1ccccc1NC(=O)c1c(NCc2ccc(C)o2)sc2c1CCCCC2,95%
14,COc1ccc(OC)c(NC(=O)CSc2c3c(nc4cc(Cl)ccc24)CCCC3)c1,86%
15,COc1ccc(C(=O)Nc2nc(-c3nnn(-c4cc(OC)ccc4OC)c3C)ns2)cc1,109%
16,CC(=O)c1cccc(NC(=O)c2cc(-c3ccc4c(c3)OCCO4)on2)c1,45% (active)
17,CCC1CCCCN1C1CC(=O)N(c2ccc(NC(C)=O)cc2)C1=O (stereo not drawn),96%
18,Cc1ccc(-c2nnn(CC(=O)NC(C)C)n2)cc1,83%
19,Cc1ccc(C)c(-c2ccc(=O)n(C(C)C(=O)Nc3ccccc3C(F)(F)F)n2)c1 (stereo not drawn),41% (active)
20,CCOC(=O)c1c(C)[nH]c(C)c1S(=O)(=O)N1CCC(C(=O)NCc2ccc(C)cc2)CC1,72%
21,COc1cccc(-c2cc(C(=O)Nc3ccc(OC)cc3OC)no2)c1,56%
22,CN1CCN(C(=O)c2cnn(-c3ccc(F)cc3F)c2C2CCN(C(=O)OC(C)(C)C)CC2)CC1,80%
23,CCOC(=O)c1ccc(N2C(=O)c3[nH]nc(-c4ccc(OC)cc4)c3C2c2ccc(C)cc2)cc1 (stereo not drawn),81%
24,COc1cccc(OCc2nc3ccccc3n2Cc2ccccc2C)c1,75%

row,SMILES,survival
1,Cc1cccc(C)c1-n1ncc(C(=O)Nc2ccc3c(c2)OCO3)c1C1CCN(C(=O)OC(C)(C)C)CC1,100%
2,O=C(CCCn1c(=O)c2sccc2n(Cc2c(F)cccc2Cl)c1=O)NCc1ccccc1,138%
3,CCc1ccc(NC(=O)c2ccc(Cn3nc(N4CCN(c5ccccc5)CC4)ccc3=O)o2)cc1,83%
4,CCOC(=O)c1ccc(N2C(=O)c3n[nH]c(C)c3C2c2ccc(OCC)cc2)cc1 (stereo not drawn),52%
5,COc1ccc(CCNC(=O)c2ccc3c(c2)CCN3S(=O)(=O)c2ccc(C)cc2)cc1OC,50%
6,Cc1ccc(Cl)cc1NC(=O)CCc1c(C)nc2c3cccnc3nn2c1C,103%
7,CCOC(=O)C1=CN(O)/C(=C\N=O)C=C1,78%
8,COC(=O)c1sccc1S(=O)(=O)N(CC(=O)Nc1cc(F)ccc1F)c1ccc(C)c(C)c1,128%
9,COc1cc2ccccc2cc1C(=O)Nc1ccc2oc(-c3cccc(Cl)c3Cl)nc2c1,56%
10,C=Cc1ccc(CN2C(=O)N(c3cccc(Cl)c3)S(=O)(=O)c3ccccc32)cc1,64%
11,Cc1ccc(NC(=O)CCCn2c3ccccc3c(=O)c3cc(C)ccc32)c(Br)c1,38% (active)
12,CC1CCCCN1CCCNC(=O)c1[nH]c2ccccc2c1Sc1ccc(Cl)cc1 (stereo not drawn),1% (active)
13,Cc1ccc(-c2nc3cc(Cl)ccc3o2)cc1NC(=O)c1cc2ccccc2o1,43% (active)
14,O=C(CSc1nnnn1C1CCCC1)NCc1cccs1,103%
15,COc1cccc(N2CCN(C(=O)Cn3c(-c4cccs4)cc4ccccc43)CC2)c1,104%
16,Cc1cc(NC(=O)c2ccc(NC(=O)C(C)C)cc2)no1,72% (active)
17,CCc1ccc(NC(=O)Cn2c(=O)n(CCC(=O)NCc3ccc4c(c3)OCO4)c(=O)c3ccccc32)cc1,91%
18,CCc1cnc2c(c1SCC(=O)NCc1ccc(C)cc1)c(=O)n(C)c(=O)n2C,70%
19,Cc1nnc(N(C)C(=O)CNC(=O)c2ccccc2)s1,75%
20,COc1ccccc1NC(=O)c1sc2ncn(Cc3ccccc3Cl)c(=O)c2c1C,99%
21,CCN(CC)CCCNC(=O)CCc1c(C)n(CC)c2cc(-c3ccccc3OC)nn2c1=O,92%
22,CCOCN(C(=O)Cn1c(COC)nc2ccccc21)c1c(C)cccc1CC,95%
23,COc1ccccc1CN(Cc1ccco1)c1cnc(S(C)(=O)=O)nc1C(=O)Nc1cc(C)ccc1C,58%
24,COc1cc(OC)c(NS(=O)(=O)c2c(C)nc3sc(C)cn3c2=O)cc1Cl,65%

row,SMILES,survival
1,Cc1ccc(Nc2nc3nonc3n3cnnc23)cc1Cl,70%
2,CC(C)c1ccc(S(=O)(=O)Nc2ccc(O)c(Sc3nc4ccccc4s3)c2)cc1,1% (active)
3,CCOC(=O)CC(=O)CSc1nc2ccsc2c(=O)n1Cc1ccccc1,118%
4,CCCCc1ccc(NC(=O)c2ccc3c(c2)CCN3S(=O)(=O)CC)cc1,38% (active)
5,COCCCNC(=O)CSc1nc2c(sc3ccccc32)c(=O)n1CCc1ccccc1,72%
6,CN1C(=O)CC(NCCc2ccc(S(N)(=O)=O)cc2)C1=O (stereo not drawn),72%
7,O=C(O)c1cccnc1SCc1cccc(Cl)c1,79%
8,COc1cccc(-n2cc(C(=O)OCc3ccc(Cl)cc3)c3ccccc3c2=O)c1,85%
9,CCCCCOc1ccc(NC(=O)Cc2csc(C)n2)cc1,44%
10,COc1cccc2cc(-c3nc(-c4ccc(Cl)cc4)cs3)c(=O)oc12,83%
11,Cc1ccc(NS(=O)(=O)c2ccc3nc(-c4ccccc4)[nH]c3c2)c(Br)c1,79%
12,Cc1ccc(C(=O)c2sc(Nc3ccccc3F)c(S(=O)(=O)c3ccccc3)c2N)c(C)c1,74%
13,COc1cc(OC)cc(-n2c(=O)c3ccccc3n(CC(=O)NCCc3ccc(OC)c(OC)c3)c2=O)c1,83%
14,Cc1cccc(-c2nc3c(cnn3-c3ccccc3)c(=O)n2-c2cccc(Cl)c2)c1,44% (active)
15,COC(=O)c1c(NC(=O)COc2cccc(C(F)(F)F)c2)sc2c1CCCC2,49%
16,Cc1ccc(C(=O)Nc2ccc(F)cc2)cc1S(=O)(=O)N1CCCCCC1,69%
17,CCSc1nn(CC(=O)Nc2cccc(CC)c2)c(N)c1S(=O)(=O)c1ccccc1,101%
18,Cc1ccc(S(=O)(=O)c2nc(-c3ccco3)oc2SCc2ccccc2Cl)cc1,61%
19,Cc1cccc(-c2nc(CN3CCCC(C(=O)NCc4ccc(Cl)cc4)C3)c(C)o2)c1 (stereo not drawn),18% (active)
20,COc1cc(C(c2nnnn2C2CCCCC2)N2CCc3ccccc3C2)ccc1O (stereo not drawn),62%
21,O=C(Nc1ccc(OC(F)(F)F)cc1)c1cc2c(=O)n3ccccc3nc2s1,87%
22,CCOC(=O)C1CCN(c2nc3c(S(=O)(=O)c4ccccc4)nnn3c3ccc(Cl)cc23)CC1,112%
23,COCC(=O)NC1CCN(Cc2nnnn2Cc2ccc3c(c2)OCO3)CC1,87%
24,CCc1ccc(NC(=O)C(=O)NCC(c2cccnc2)N2CCN(Cc3ccccc3)CC2)cc1 (stereo not drawn),75%

row,SMILES,survival
1,CCCCNC(=O)CSc1nc2nc(C)c(Cc3ccccc3C)c(C)n2n1,39% (active)
2,CCOC(=O)c1oc2c(c1C)/C(=N/OC(=O)c1ccccc1Cl)CCC2,69%
3,CCOc1ccccc1NC(=O)C1CCN(S(=O)(=O)c2cc(Br)cc3c2N(C(C)=O)CC3)CC1,69%
4,Cc1ccc2nc(-c3cccc(NC(=O)c4cccc5c(Cl)cccc45)c3)oc2c1,110%
5,CC(C)(C)c1ccc(C(=O)Nc2ccc(-c3nc4ccccc4o3)c(O)c2)cc1,69%
6,Cc1ccc(S(=O)(=O)c2nc(-c3cccs3)oc2SC(C)c2ccccc2)cc1 (stereo not drawn),55%
7,Cn1cc(-c2cc3n(n2)CCC(=O)N3CCCC(=O)Nc2ccc(F)cc2F)c2ccccc21,128%
8,Cc1ccc(NC(=O)CN2C(=O)CCc3cc(S(=O)(=O)N4CCOCC4)ccc32)cc1F,47% (active)
9,Cc1cc(N2CCCCC2)nc2ccc(NC(=O)c3cccc(Cl)c3)cc12,0% (active)
10,COc1ccc(NC(=O)c2cc(S(=O)(=O)N3CCCCCC3)cn2C)c(OC)c1,80%
11,COC(=O)c1ccccc1NC(=O)CN1C(=O)COc2ccc(Cl)cc21,38% (active)
12,Cc1ccccc1CN1C(=O)c2ccccc2Sc2ccc(C(=O)NCc3cccs3)cc21,93%
13,N=c1n(CCN2CCCCC2)c2ccccc2n1CC(O)COc1ccccc1 (stereo not drawn),163%
14,COc1cc(NC(=O)c2cc3c(s2)-c2ccccc2OC3)cc(OC)c1OC,55%
15,CC(=O)c1ccc(NC(=O)c2ncn(-c3ccccc3)n2)cc1,34% (active)
16,Cc1ccc(-n2nc3ccc(NC(=O)COc4ccccc4C)cc3n2)cc1,72%
17,CCc1ccc(NC(=O)c2ccc(F)c(S(=O)(=O)N(C)C3CCCCC3)c2)cc1,84%
18,Cc1ccc(CSc2cn(CC(=O)N3CCCCCC3)c3ccccc23)cc1,84%
19,COc1ccc(C2(C(=O)O)CCCC2)cc1OC,107%
20,CCOC(=O)c1ccc2nc(C)cc(Nc3ccc(OC(C)C)cc3)c2c1,133%
21,COc1ccccc1CNC(=O)CCCc1nnc2n(CC(C)C)c(=O)c3sccc3n12,95%
